About 4,300 (8.3%) of roughly 52,000 compounds were called active. This excerpt belongs to a sample that is enriched for actives. Unmarked numbers belong to inactive results. Cut-off read from the data, not from the text of the source: active = survival mostly below about 52% (no sharp cut-off); inactive = mostly above about 56%.
Tested on: DeltatarO mutant
Assay: S. aureus survival, RN4220 and DeltatarO strains – OD600, teichoic acid synthesis inhibitors, primary screen (AID 463173)
Conditions: S. aureus RN4220 wild type/DeltatarO growth, OD600, 18 h, active compounds read low, screened at 18.75 µg/mL (by protocol)

Compared with `CCOC(=O)N1CCC(NC(=O)c2cnn(-c3ccccc3)c2C2CCN(C(=O)OC(C)(C)C)CC2)CC1`, `CCc1ccc(-n2c(=O)c3c4c(sc3n(CC(=O)N3CCC(C)CC3)c2=O)CCC4)cc1` is lower in survival: 117% for the first, 83% for the second.

Compared with `CCOc1ccc(C2=NC(c3cccs3)=Nc3ccc(CC)cc3N2)cc1OCC`, `COc1ccc(CCNc2nc(SCc3cccc(F)c3)nc3ccccc23)cc1OC` is higher in survival: 77% for the first, 85% for the second.

First: COc1cccc(CNC(=O)c2cc(-c3cccc(OC)c3)n[nH]2)c1
Second: COc1ccc(CNC(=O)c2ccc3nc(CCc4ccccc4)oc3c2)c(OC)c1
The survival of the first is lower: 71% for the first, 135% for the second.

Compared with `O=C(NCc1ccccc1)N1CCc2c(sc3c2CCCC3)C1c1ccccc1` (stereo not drawn), `Cc1ccc(N2C(=O)CCSC23C(=O)N(Cc2ccccc2)c2ccccc23)cc1F` (stereo not drawn) is higher in survival: 75% for the first, 89% for the second.

Going from `COc1cc(C)ccc1OCCCn1c(-c2ccc(Cl)cc2)nc2ccccc2c1=O` to `COc1cc(Nc2nc(SCc3ccc(Cl)cc3)nc3ccccc23)cc(OC)c1`, the survival rises from 62% to 91%.

First: O=C(NC1CCCCCC1)C1c2ccccc2C(=O)N1Cc1ccc(F)cc1 (stereo not drawn)
Second: O=C(NCc1ccccc1)c1ccc2c(c1)N(Cc1ccccc1F)C(=O)c1ccccc1S2=O (stereo not drawn)
The survival of the first is higher: 111% for the first, 92% for the second.

Compared with `Cc1ccc(CNC(=O)c2ccc(-c3nc(CS(=O)c4ccccc4)c(C)o3)cc2)cc1` (stereo not drawn), `CN(C)c1ccc(CNC(=O)c2ccc3nc(CCc4ccccc4)oc3c2)cc1` is higher in survival: 88% for the first, 93% for the second.

First: Fc1ccc(Nc2nc(SCc3cccc(Cl)c3)nc3ccccc23)cc1
Second: Clc1cccc(CSc2nc(NCCc3ccccc3)c3ccccc3n2)c1
The survival of the first is lower: 70% for the first, 102% for the second.

Going from `COc1ccc(-n2ccnc2SCC(=O)Nc2ccc3c(c2)OCO3)cc1` to `CCOc1ccc(N(CC(=O)Nc2ccc3c(c2)OCO3)S(=O)(=O)c2ccccc2)cc1`, the survival falls from 105% to 87%.

Going from `Cc1ccc2nc(-c3ccsc3)c(Nc3ccc(C(C)C)cc3)n2c1` to `COc1ccc(OC(=O)c2nc(SCc3ccc(C)cc3)ncc2Cl)cc1`, the survival falls from 124% to 57%.

Going from `N#CC(C#N)=Cc1cn(-c2ccccc2)nc1-c1ccccc1` to `O=C(NCc1cccc(F)c1)c1ccc2nc(CCc3ccccc3)oc2c1`, the survival rises from 68% to 79%.

Going from `O=C(NCc1ccccc1)C(=O)NCC(c1ccc2c(c1)OCO2)N1CCOCC1` (stereo not drawn) to `CCCNC(=O)c1ccc2nc(CCc3ccccc3)oc2c1`, the survival falls from 92% to 78%.

Compared with `CCc1ccc(NC(=O)CC2C(=O)N(c3ccc(Cl)cc3)C(=O)N2Cc2ccco2)cc1` (stereo not drawn), `CCc1ccc(NC(=O)CC2C(=O)N(c3cccc(C)c3)C(=O)N2Cc2ccco2)cc1` (stereo not drawn) is higher in survival: 91% for the first, 118% for the second.

Going from `COC(=O)c1ccc(NC(=O)CC2C(=O)N(c3cccc(C)c3)C(=O)N2Cc2ccco2)cc1` (stereo not drawn) to `COC(=O)c1ccc(NC(=O)CC2C(=O)N(c3cccc(OC)c3)C(=O)N2Cc2ccco2)cc1` (stereo not drawn), the survival falls from 92% to 70%.

First: CCN(CC)c1ccc2cc(C(=O)Nc3cccc(OC)c3)c(=O)oc2c1
Second: COc1ccc(Cn2ccc3nc(C)c(C(=O)Nc4cccc(SC)c4)cc3c2=O)cc1
The survival of the first is lower: 75% for the first, 95% for the second.

Going from `Cn1nnc2c(NCc3c(F)cccc3F)ncnc21` to `COc1ccc(NC(=O)c2ccco2)cc1NC(=O)COc1ccc(Cl)cc1C`, the survival falls from 80% to 57%.

Compared with `C=CCn1c(C#N)c(N)sc1=N`, `Cc1cc(S(=O)(=O)n2ccnc2C(C)C)cc([N+](=O)[O-])c1C` is lower in survival: 96% for the first, 57% for the second.

First: CCc1ccc(CNC(=O)c2ccc3nc(C(C)C)oc3c2)cc1
Second: CCOc1ccc(CNC(=O)c2ccc3nc(C(C)C)oc3c2)cc1
The survival of the first is higher: 82% for the first, 76% for the second.

First: O=C(NCCc1ccc(Cl)cc1)c1ccc2nc(CCc3ccccc3)oc2c1
Second: COc1ccc(CNC(=O)c2ccc3nc(CCc4ccccc4)oc3c2)cc1OC
The survival of the first is lower: 75% for the first, 79% for the second.

First: COc1ccc(CCNC(=O)c2ccc3nc(Cc4ccccc4)oc3c2)cc1OC
Second: COc1ccc(Cc2nc3ccc(C(=O)NCCc4ccc(OC)c(OC)c4)cc3o2)cc1
The survival of the first is higher: 99% for the first, 77% for the second.

Going from `COc1ccc(Nc2ncc(C(=O)N3CCN(c4ccc(OC)cc4)CC3)c3ccccc23)cc1` to `COc1ccc(NC(=O)c2sc3nc(C)c(C(=O)Nc4ccc(C)cc4C)c(-c4sccc4C)c3c2N)cc1`, the survival rises from 74% to 91%.

Going from `O=C(O)CSc1c2c(nc3cc(C(=O)Nc4ccc(F)c(Cl)c4)ccc13)CCC2` to `COc1ccc(NC(=O)c2ccco2)cc1NC(=O)c1cc(Cl)ccc1OC`, the survival falls from 88% to 49%.

Compared with `Cc1ccc(-c2onc(C)c2C)cc1S(=O)(=O)NC1CCCCC1`, `COc1ccc(NC(=O)c2ccco2)cc1NC(=O)C(C)C` is higher in survival: 77% for the first, 84% for the second.

With `COc1ccc(NC(=O)c2ccco2)cc1NC(=O)c1ccc(OC(C)C)cc1` the survival was 121%.

`Fc1cccc(CSc2nc(NCCc3ccccc3)c3ccccc3n2)c1` was tested, and the survival was 20% (active).
`COc1cc(Nc2nc(SCc3cccc(Cl)c3)nc3ccccc23)cc(OC)c1` was tested, and the survival was 37% (active).
With `COC(=O)c1ccc(NC(=O)CC2C(=O)N(c3ccc(Cl)cc3)C(=O)N2Cc2ccco2)cc1` (stereo not drawn) the survival was 37% (active).
`CCc1ccc(NC(=O)CC2C(=O)N(c3cccc(OC)c3)C(=O)N2Cc2ccco2)cc1` (stereo not drawn) was tested, and the survival was 25% (active).
`O=C(NCCc1ccccc1)c1ccc2nc(CCc3ccccc3)oc2c1` was tested, and the survival was 32% (active).
In the case of `O=C(NCc1ccccc1)c1ccc2nc(CCc3ccccc3)oc2c1`, the survival is reported as 0% (active).
For `CCOc1cc(CNC(=O)c2ccc3nc(C(C)C)oc3c2)cc(OCC)c1OCC`, the survival was 47% (active).
`COc1ccc(CCNC(=O)c2ccc3nc(CCc4ccccc4)oc3c2)cc1OC` was tested, and the survival was 37% (active).
In the case of `COc1ccc(CNC(=O)c2ccc3nc(CCc4ccccc4)oc3c2)cc1`, the survival is reported as 0% (active).
`COc1ccc(NC(=O)c2ccco2)cc1NC(=O)C(C)Oc1ccc(Cl)cc1Cl` (stereo not drawn) was tested, and the survival was 28% (active).
For `COc1ccc(NC(=O)c2ccco2)cc1NC(=O)C(C)(C)Oc1ccc(Cl)cc1`, the survival was 40% (active).

Source: PubChem BioAssay AID463173 (ICCB-Longwood Screening Facility, Harvard Medical School, 2010)
